Test results taken from ChEMBL document CHEMBL4513216, “Probing the Open Global Health Chemical Diversity Library for Multistage-Active Starting Points for Next-Generation Antimalarials” (ACS Infect Dis, 2020).
In all, about 69,000 compounds went through this assay and about 8,600 (12%) showed an effect of 50% or more. Many of the other results were omitted from the sample, so strong results are more common in it than they were.

The compounds below were run on Plasmodium berghei (assay: Screen against P. berghei liver stage (PbLuc), transformed with Luciferase, at 10uM). Details: tested at 10 uM.
Format: functional, HepG2

| SMILES | INHIBITION [%] |
| --- | --- |
| COc1cccc(OC2CN(C(=O)c3c(C)noc3C)C2)c1 | -57.7 |
| Cc1nc(-c2ccccc2C(=O)O)cc(C2CCN(C(C)C)C2)n1 (configuration not stated) | 24.8 |
| CC(C)c1nccn1C1CCCN(C(=O)CCc2cnn(C)c2)C1 (configuration not stated) | 33.3 |
| CN(Cc1cnn(C)c1)C(=O)NC1CCC(O)CC1 (configuration not stated) | 1.81 |
| COC1C[C@@H]2CN(C(=O)c3cc4cccc(F)c4[nH]3)C[C@@H]2C1 (some centres not stated) | -14.379 |
| Cc1cnc(N2CCc3onc(COc4cccnc4)c3C2)nc1 | 32.1 |
| Cc1cccc(C(C(=O)NCc2nc(-c3ncccn3)no2)N(C)C)c1 (configuration not stated) | 56.3 |
| CCn1nc2c(cc1=O)CN(Cc1nc(-c3ccco3)no1)CC2 | 35.9 |
| Cc1c(Cl)c(C(=O)NN2CCOCC2)nn1C | 55.7 |
| Cc1noc(C)c1C(=O)NCc1ccc(N2CCCCCC2)nc1 | 25.6 |
| CCN1CCC2(CC1)OCCN2C(=O)c1cc(Cl)c(OC)c(Cl)c1 | 59.5 |
| COCCOc1ccccc1CNCC1COC2(CCCC2)O1 (configuration not stated) | 81.5 |
| CC(Cn1cccn1)NCC(=O)NC1CCOCC1 (configuration not stated) | 5.2 |
| CCc1cc(N2CCC(NCCc3ccccc3F)CC2)nc(C)n1 | 11 |
| O=C1CO[C@@H]2CN(CC3CCOC3)C[C@H]2N1Cc1cccc(F)c1 (some centres not stated) | 27.6 |
| Cn1cnc(CNC(=O)c2ccccc2-n2cc(CN)cn2)c1 | -5.71 |
| COc1cccc2c1OCC(C(=O)N1Cc3ccccc3C1)C2 (configuration not stated) | 44.8 |
| CC(C)CN1CC[C@@H]2[C@H](CC1)N(C(=O)c1ccccc1)CCS2(=O)=O | 36.9 |
| CCCN1CCC2(C1)c1ccccc1S(=O)(=O)N2Cc1ccccc1 (configuration not stated) | 68.4 |
| O=C(Cc1cccc(F)c1)NCCCNC(=O)c1cccc(O)c1 | -29.7 |
| C[S+]([O-])c1ccc(CNc2ccc(F)cc2OC(F)F)cc1 (configuration not stated) | 38.5 |
| CNC(=O)c1cn[nH]c1C1CCCN1c1nc(C)cc(C)n1 (configuration not stated) | 34.1 |
| O=C1CSC(c2cccnc2)c2c(n(C3CCOCC3)[nH]c2=O)N1 (configuration not stated) | 48.1 |

| SMILES | INHIBITION [%] |
| --- | --- |
| O=C(NCC1CC1)[C@@H]1C[C@@H]2CCN(Cc3ccccc3)C[C@H]2O1 | 0.618 |
| CN(C)C(=O)N1CCN(Cc2ccccc2)[C@@H]2CS(=O)(=O)C[C@@H]21 | -33.2 |
| CCc1nc(N2CCCC(O)(CO)CC2)ncc1C (configuration not stated) | -119 |
| Cc1cc(C)cc(-c2ccc(CC3(C(=O)O)CCOCC3)cc2)c1 | 61.4 |
| COc1ccc2[nH]cc(C3CCN(CCC(N)=O)CC3)c2c1 | 36.6 |
| NC(=O)[C@@H]1CN2CCN(C(=O)C3CC3)C[C@@H]2[C@H]1c1ccccc1 | 16.9 |
| c1cnc(N2CCCn3c(nnc3Cn3cccn3)C2)nc1 | -7.24 |
| CCC(=O)N1CCCC(Cn2cc(-c3ccc(F)cc3)nn2)C1 (configuration not stated) | -14.2 |
| CC(c1ccco1)N(C)Cc1cc2cc3c(cc2[nH]c1=O)OCO3 (configuration not stated) | 16.9 |
| COc1ccccc1CN(Cc1nc(Cc2ccccc2)no1)C1CC1 | 21.3 |
| CCc1ccc(C(=O)N2CCCC(n3nc(C)nc3C)C2)o1 (configuration not stated) | 33.73 |
| CN(C)C[C@H]1OC[C@@H]2CCN(C(=O)NCc3cccc(F)c3)C[C@@H]21 | 61.9 |
| Cn1cc(CN2CCCC3(COCCN(c4cccnc4)C3)C2)cn1 (configuration not stated) | 32.2 |
| O=C(O)c1cnc(N2CCCC2)nc1COc1ccccc1 | -14.8 |
| Cc1c(C(=O)NC2CCCOC2)nnn1-c1ccc(Cl)cc1F (configuration not stated) | 55.5 |
| O=C(CCc1ccco1)NS(=O)(=O)N1CCOc2ccccc21 | 25.2 |
| CC(c1cccnc1)N(C)Cc1csc(-c2ccccn2)n1 (configuration not stated) | -45.8 |
| Cc1ccccc1OCCN1CCCC(c2cc(C(N)=O)[nH]n2)C1 (configuration not stated) | 23.5 |
| CCOC(=O)N[C@H]1C[C@@H](C(=O)NCc2cccc(Cl)c2)N(C)C1 | -0.71 |
| Cc1ccc(-c2nc(CN3CCN(CCO)CC3)co2)cc1 | 27.4 |
| CCOc1ccc(C(=O)NC2CC2)cc1C | 57 |
| CSc1cccc(CN(C)C(=O)Cn2ncc(N(C)C)cc2=O)c1 | 4.64 |
| COc1ccc(CN2CCC3(CCCN(c4ncc(F)cn4)C3)C2)cc1 (configuration not stated) | 74.2 |

| SMILES | INHIBITION [%] |
| --- | --- |
| CC(C)[C@H]1CN(c2ccncc2)C[C@@H]1NS(=O)(=O)N(C)C | 76.8 |
| O=C(c1ccnc(C2CCNCC2)c1)N1CCCC1 | 7.43 |
| CCc1nc(Cn2nc(COC)oc2=O)cs1 | 49.9 |
| O=C(NC1CCCC1)N1CCC2(CC1)CC(Oc1cccnc1)CO2 (configuration not stated) | 9.63 |
| Cc1cccc(-c2nnn3c2COC(CNS(=O)(=O)C2CC2)C3)c1 (configuration not stated) | 44.8 |
| COc1cccc(CNCCNS(=O)(=O)Cc2ccccc2)c1 | 30.2 |
| Cc1ccc(Cl)c(NC(=O)NC2(C)CCOC2)c1 (configuration not stated) | 24.8 |
| O=C(O)C1(Cc2ccc(-c3cccs3)cc2)CCNC1 (configuration not stated) | 35.55 |
| CCc1nccn1CCCNC(=O)c1cnn(-c2ccccc2OC)c1 | -1.45 |
| Cc1cccnc1C(Cc1ccsc1)NCc1cnc(N(C)C)nc1 (configuration not stated) | -2.495 |
| CC(C)c1ccc(NC(=O)Cn2cc(I)cn2)cc1 | 82.2 |
| CC(=O)N1CC[C@@H]2CN(Cc3ccncc3)S(=O)(=O)[C@@H]2CC1 | -10.5 |
| COCCN1CCN(S(C)(=O)=O)Cc2cccnc21 | -0.284 |
| Cc1nc(CN2CCCC(NCc3sccc3C)C2)no1 (configuration not stated) | 48.4 |
| O=C(O)[C@@H]1CN(C(=O)CCCc2ccc(F)cc2)C[C@H]1C1CC1 | -14.2 |
| Cc1ccc(N2CCC(NC(C)c3cccs3)CC2)nc1 (configuration not stated) | 22.9 |
| Cc1nc(NC(=O)CNC(=O)c2c(F)cccc2Cl)n[nH]1 | -8.69 |
| Cn1cc(C(=O)O)c(-c2ccc(F)cc2F)n1 | 18 |
| CCN1CCC(NC(=O)CN2CC(n3nc(C)cc3C)C2)CC1 | 23.5 |
| COCCNC(=O)CN1CCC(N2CCN(C)C2=O)CC1 | 48.2 |
| CCC1CN(C)c2ccccc2CN1C(=O)Nc1ccc(C)cc1 (configuration not stated) | 14 |
